Source: PubChem
MsrA act: bovine MsrA enzyme activators, primary screen, biochemical, absorbance, HTS | purified bovine MsrA, absorbance read-out | activation, % at 10.6 µM | hit rate 0.3% among 360,000 | AID 602163, 2012; in the data active means activation above about 7.5%;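 further: 0% = vehicle and 100% = reference activator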
rCAG RNA binder: binders of r(CAG) RNA repeats, primary screen, biochemical, fluorescence; hit rate 1.3% among 370,000; r(CAG) RNA repeat, TO-PRO-1 dye displacement fluorescence; inhibition, % at 3 µM;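 active means inhibition above the plate cutoff, the mean of all test compounds on that plate plus 3 SD, cut at about 35% in these data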;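 further: 0% = DMSO alone and 100% = 100 µM mitoxantrone as full dye displacement; higher means more dye released from RNA so lower well fluorescence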
NadD inh: inhibitors of S. aureus NadD, primary screen, biochemical, colorimetric, uHTS; purified NadD enzyme, colorimetric absorbance read-out; inhibition, % at 20 µM; hit rate 0.78% among 360,000; in the data active means inhibition above about 26%
MsrA inhibitor: bovine MsrA enzyme inhibitors, primary screen, biochemical, absorbance, HTS. Methionine sulfoxide reductase A (Bos taurus). purified bovine MsrA, absorbance read-out. inhibition, % at 15.5 µM. hit rate 0.75% among 360,000. AID 651718, 2012; in the data active means inhibition above about 4.5%;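 further: 0% = vehicle wells with enzyme and 100% = reference inhibitor wells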
NadD inh conf: inhibitors of S. aureus NadD, confirmation, biochemical, colorimetric, single concentration. shares compounds with NadD inh. purified S. aureus NadD, colorimetric enzyme assay. inhibition, % at 20 µM. hit rate 13% among 2,000. AID 624309, 2012; in the data active means inhibition mostly above about 42%, no sharp cut-off; inactive means mostly below about 42%
An asterisk follows results filed as active; nt = no result shown; ! = not active in a repeat. This is a sample that favours compounds with a hit; in the whole collection about 2.7% have one here.

SMILES	MsrA act	rCAG RNA binder	NadD inh	MsrA inhibitor	NadD inh conf
Cc1cc(=O)oc(C)c1C(=O)Nc1cccc2ccccc12	-2	4	7	-1	nt
COc1ccc(-c2cc(C(=O)Nc3cc(OC)cc(C(=O)Nc4cccc(C(F)(F)F)c4)c3)[nH]n2)cc1	0	8	40*!	-1	23
CCCCNC(=S)N/N=C/c1cccc(OCC)c1O	-2	-4	4	0	nt
COc1ccc(OCc2nn3c(-c4ccco4)nnc3s2)cc1	-8	2	2	2	nt
COc1cccc2c1C(=O)c1c(O)c3c(c(O)c1C2=O)CC(O)(C(C)=O)CC3OC1CC(N(C)C)C(O)C(C)O1 (centres undefined)	-4	0	-4	1	nt
COc1ccc(-c2cc(C#N)nc(N3CCN(C)CC3)n2)cc1	-2	-8	-21	2	nt
Cc1ccc(N2C(=O)C3N=NN(CC(=O)N4N=C(c5ccccc5)CC4c4ccccc4)C3C2=O)cc1 (centres undefined)	-2	9	43*	1	31
COc1ccc2oc(C(=O)Nc3nc(-c4ccccn4)cs3)c(C)c2c1	0	11	34*	2	2
Cc1ccc(OCc2nnc(SCC(=O)Nc3nccs3)n2-c2ccccc2)cc1C	-1	2	-1	-1	nt
Cc1cc(C(=O)N/N=C/c2cc(Br)cc(Br)c2OC(=O)c2cccc(F)c2)n[nH]1	-2	12	32*	1	13
COc1cccc(/C=N/NC(=O)c2nnn(-c3nonc3N)c2C(C)C)c1	-10	-1	1	-1	nt
CN=C1SC(CC(=O)Nc2c(C)cccc2C)C(=O)N1/N=C/c1cccs1 (centres undefined)	-5	-3	-2	1	nt
CCn1c(SCC(=O)Nc2oc(-c3ccccc3)c(-c3ccccc3)c2C#N)nnc1-c1ccco1	-3	25	29*	1	44
CCn1nc(C)c(CN2CCC(C(=O)Nc3cccc(-c4cccc(F)c4)c3)CC2)c1C	-1	-10	-7	0	nt
COc1ccc2cc3[n+](cc2c1O)CCc1cc2c(cc1-3)OCO2	2	17	41*	-1	32
NC(Cc1ccc(C(F)(F)F)cc1)c1csc(NC(=O)Nc2ccccc2Oc2ccccc2)n1 (centres undefined)	-1	14	34*	-3	9
COc1cccc(N2CC(C(=O)Nc3nnc(SCC(=O)Nc4cc(C)on4)s3)CC2=O)c1 (centres undefined)	-2	11	41*	-1	3
COc1ccccc1N(CC(=O)N/N=C/c1ccccc1C(=O)O)S(C)(=O)=O	-3	-2	-3	0	nt
CCc1nc2c(OCC(=O)c3ccc(Cl)cc3Cl)cccn2c1N(C)C(=O)COc1ccccc1	-2	6	16	0	nt
CCOC(=O)/C=C1\CC(C(=O)OCC)Oc2c(OC)cccc21 (centres undefined)	-2	5	39*	0	38
CC(=O)Oc1c(C)c(OC(C)=O)c2c(c1C(C)=O)OC1CC(=O)C(C(C)=O)=C(O)C21C (centres undefined)	-8	9	-1	1	nt
CC1CCN(S(=O)(=O)c2ccc(C(=O)Nc3ccccc3-c3nc4ccccc4[nH]3)cc2)CC1	-4	8	29*	0	4
COc1ccc(OCCCC(=O)N2CCN(S(=O)(=O)c3cccc(F)c3)CC2)cc1	-2	-5	-7	-1	nt
CCOc1ccc2c(ccc(/C=C/c3cc(C)c4cccnc4c3O)[n+]2C)c1	1	nt	55*	nt	89*
CCc1nc2ccc(C(=O)NCCCN3CCCC3=O)cn2c1N(C)C(=O)COc1ccccc1	-4	2	4	-1	nt
SMILES	MsrA act	rCAG RNA binder	NadD inh	MsrA inhibitor	NadD inh conf
N#Cc1sc2nc(-c3ccccc3)cc(-c3ccco3)c2c1N	3	34	32*	1	8
COc1ccccc1CNC(=O)/C=C/c1ccc(Br)o1	2	9	32*	0	30
Cc1ccc2nc3c(cc(S(=O)(=O)c4ccccc4)c(=N)n3Cc3ccco3)c(=O)n2c1	-8	25	31*	2	22
COc1ccc(-c2csc3ncnc(N4CCN(S(=O)(=O)c5cccc(Br)c5)CC4)c23)cc1	-5	4	31*	0	18
COc1cccc(-c2cc(N3CCN(C(=O)c4ccoc4)CC3)n3nc(-c4cccc(Cl)c4)cc3n2)c1	-3	13	37*	-1	20
CC[N+](CC)(CC)CCCCOc1ccc2c(c1)C(=O)c1cc(OCCCC[N+](CC)(CC)CC)ccc1-2	2	6	31*	-1	14
Cc1cc(C(=O)O[C@@H]2CCC[C@@]3(C(=O)N(Cc4ccccc4)c4ccccc43)[C@H]2NC(=O)CCc2ccccc2)no1	nt	9	nt	nt	nt
N#CC1=C2SCN(Cc3ccco3)CN2C(=O)CC1c1cccc2ccccc12 (centres undefined)	2	37*	31*	-1	9
CCS(=O)(=O)C1=NN2C(=N)/C(=C\c3ccc(OC(=O)c4ccco4)cc3)C(=O)N=C2S1	-10	24	4	1	nt
COc1ccc(S(=O)(=O)N2CCC(C(=O)NCCN3CCOCC3)CC2)cc1C	0	0	-2	0	nt
Nc1ccc2nc(CCCCCCc3nc4ccc(N)cc4[nH]3)[nH]c2c1	-11	3	50*	1	18
COc1cc(C(=O)N/C(=C\c2cn(S(=O)(=O)N(C)C)c3ccccc23)C(=O)NCCCO)cc(OC)c1OC	-3	2	1	1	nt
Oc1ccc(C[C@H]2CN([C@@H](Cc3ccccc3)CN3CCCC3CN3C(=S)NC[C@@H]3Cc3ccccc3)C(=S)N2CC2CCCCC2)cc1 (some centres undefined)	-3	16	43*	-1	4
CC(C)C[C@H]1CNC(=O)C(=O)N1C[C@@H]1CCCN1C[C@H](Cc1ccc(O)cc1)N1C[C@H](Cc2ccccc2)N(CC2CCCCCC2)C(=O)C1=O	-4	5	34*	0	37
